Data reported in PubChem BioAssay AID540301 (National Center for Advancing Translational Sciences (NCATS), 2011).
Some of the results follow. Results filed as inconclusive are left out. Values without a mark were called inactive. The call rests on the fitted dose curve; in most records, active means well fitted curve in the direction sought with a large enough effect; inconclusive means small, poorly fitted or top-dose-only effect, or another doubt; inactive means no such curve, though single readings can be large or run the other way.

Test: Inhibitors of DNA Polymerase Beta: Hit Validation in HIV-RT Assay
Conditions: HIV-1 RT polymerase activity, counter-screen; series mostly up to 57.1 µM; activity % (negative = inhibition, positive = activation): at the top concentration
Source text: The base excision repair system in human cells is a target for therapeutic modulation of the response to irradiation treatment and DNA-damaging drugs. A key enzyme in this system is the bi-functional DNA polymerase known as DNA polymerase beta (pol b). […] Using an integrated approach involving discovery of small molecule probes for pol b via qHTS and validation by crystallography and kinetics along with cell-based validation experiments, we will test the hypothesis that base excision repair can be strategically modulated in human cells by targeting pol b. Thus, we anticipate the pol b-specific probes emerging from this research will serve as starting points in the development of clinical agents for use in down regulation of DNA base excision repair during therapeutic interventions against cancer.
After the completion of the qHTS against the Molecular Libraries Small Molecular Repository (MLSMR), cherry picked compounds were confirmed in the primary qHTS pol beta assay and further characterized in several follow-up assays. To avoid compound promiscuity, we selected a completely unrelated viral polymerase to polymerase beta, HIV reverse transcriptase(RT) as a counter screen. There are distinct differences between the two polymerases, such as source of host and HIV RT is responsible for transcribing the virus' single stranded RNA into double-stranded DNA after entry into its host cell. […] To us, a favorable outcome in this assay is inactivity.
NIH Chemical Genomics Center [NCGC]
NIH Molecular Libraries Probe Centers Network [MLPCN]
Assay Submitter (PI): Samuel Wilson, National Institute of Environmental Health Sciences (NIEHS), NIH
A stepwise description of the 1536-well assay is shown in next Table. Three microliters of reagents (buffer in column 3 and 4 as negative control and 10 nM Pol beta in columns 1, 2, and 5-48) was dispensed into 1,536-well black solid-bottomed plate. Compounds (23 nL) were transferred via Kalypsys pin tool equipped with 1536-pin array (10 nL slotted pins, V&P Scientific, San Diego, CA). The plates were incubated for 15 min at room temperature, and 1 uL substrate (50 nM final concentration) were added to start the reaction and immediately read at 0 min read on Viewlux reader. The plate were further incubated for 10 min at room temperature, and then read on Viewlux again. Throughout the screen, reagent bottle and all liquid lines were chilled and made light-tight to minimize reagent degradation. All screening operations were performed on a fully integrated robotic system (Kalypsys, San Diego, CA) containing one RX-130 and two RX-90 anthropomorphic robotic arms (Staubli, Duncan, SC). Library plates were screened starting from the lowest and proceeding to the highest concentration, and a double-dipping step of the highest concentration was required to access higher concentrations of compounds. Vehicle-only plates, with DMSO being pin-transferred to the entire column 5-48 compound area, were inserted uniformly at the beginning and the end of each library in order to monitor for and record any shifts in the background, which can be affected by reagent dispensers or loss in enzyme activity overtime. Screening data were corrected, normalized, and concentration-effect relationships were derived by using publicly-available curve fitting algorithms developed in-house (http://ncgc.nih.gov/pub/openhts). A four parameter Hill equation was fitted to the concentration-response data by minimizing the residual error between the modeled and observed responses.

| Compound | activity % (negative = inhibition, positive = activation) [%] |
| --- | --- |
| Cc1ccc2nc(-c3ccncc3)cc(C(=O)Nc3ccc(OC(F)F)cc3)c2c1 | 31.2 |
| O=C(Nc1ccc(S(=O)(=O)Nc2nccs2)cc1)c1cc(-c2ccncc2)nc2ccccc12 | 20.5 |
| Cc1c(CCC(=O)O)c(=O)oc2c(C)c(OCc3ccccc3Cl)ccc12 | 31.4 |
| COc1ccc(Cc2nnc(NC(=O)Cc3cccs3)s2)cc1 | 26.1 |
| O=C(c1cc2c(s1)CCC2)N1CCN(c2ccccc2)CC1 | 32.1 |
| Cc1ccc(C(=O)Oc2coc(CSc3nnc(NC(=O)c4cccs4)s3)cc2=O)cc1C | 30 |
| COc1cc([C@H](Cc2ccccc2)NC(C)=O)oc(=O)c1 | -11.1 |
